Binding signal data for 32 sequences are collected here from article PMC12820563, “FoxP3 forms a head-to-head dimer in vivo and stabilizes its multimerization on adjacent microsatellites”.

The full ranking holds about 16,000 sequences; the median of “rpm ratio (pull-down/input)” is about 0.5, and the highest 2% start at about 5.5. Shown is part of a subset that was picked to be rich in the highest values.

This assay has as its target T1, MBP-FoxP3dN (Mus musculus, UniProt Q99JB6 188-423).
T1 sequence: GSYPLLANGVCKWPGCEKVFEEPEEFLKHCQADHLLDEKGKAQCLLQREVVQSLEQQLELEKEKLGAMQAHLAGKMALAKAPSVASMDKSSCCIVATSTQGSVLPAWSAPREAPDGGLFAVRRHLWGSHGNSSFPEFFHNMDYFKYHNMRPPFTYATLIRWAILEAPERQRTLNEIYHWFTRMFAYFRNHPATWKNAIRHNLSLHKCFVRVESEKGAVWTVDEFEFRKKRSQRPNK
Put plainly: PD-seq (MBP pull-down with sequencing); 20 mM Tris-HCl pH 7.5, 100 mM NaCl, 1.5 mM MgCl2, 0.4 uM protein, 0.1 uM dsDNA library, 30 min, room temperature, amylose pull-down; high values mean tight binding. Conditions: protein: recombinant; tags: His6-MBP; chain copies: 2; dsDNA, one strand shown. The essentials: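 In Tris pH 7.5 buffer with NaCl and MgCl2, 0.4 µM His6-MBP-tagged mouse FoxP3 or FoxP1 fragment lacking the N-terminus, from E. coli, met 0.1 µM Klenow-filled double-stranded degenerate DNA library for 30 min at room temperature. Three washes on amylose resin followed capture of the complexes, then proteinase K release of DNA, PCR barcoding and Illumina sequencing. Binding is taken as pooled-replicate reads-per-million enrichment of pull-down relative to input.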
Turning to “GATGATTGTTCTCCCAGCTGATGAATTGAGTTAATCGAGTAAACAAATTTTCCTAATCTTTCTGTTCAAGCGCCATCTAC”, the binding signal was 0.369 RPM ratio (pull-down/input). As for “GATGATTGTTCTCCCAGCTGATGAATTAGTAAACTCGAGTAAACAAATTTTCCTAATCTTTCTGTTCAAGCGCCATCTAC”, the binding signal is 1.08 RPM ratio (pull-down/input). For “GATGATTGTTCTCCCAGCTGATGAATTTTTTAGTTCGAGTAAACAAATTTTCCTAATCTTTCTGTTCAAGCGCCATCTAC” the value was 0.299 RPM ratio (pull-down/input); for “GATGATTGTTCTCCCAGCTGATGAATTTCCCGTGTCGAGTAAACAAATTTTCCTAATCTTTCTGTTCAAGCGCCATCTAC”, 0.287 RPM ratio (pull-down/input); for “GATGATTGTTCTCCCAGCTGATGAATTGTGTTCTTCGAGTAAACAAATTTTCCTAATCTTTCTGTTCAAGCGCCATCTAC”, 2.39 RPM ratio (pull-down/input). For “GATGATTGTTCTCCCAGCTGATGAATTCGCGCCATCGAGTAAACAAATTTTCCTAATCTTTCTGTTCAAGCGCCATCTAC”, the binding signal is 2.63 RPM ratio (pull-down/input). For “GATGATTGTTCTCCCAGCTGATGAATTTATTTTATCGAGTAAACAAATTTTCCTAATCTTTCTGTTCAAGCGCCATCTAC” the value was 3.67 RPM ratio (pull-down/input). With “GATGATTGTTCTCCCAGCTGATGAATTCGCATGATCGAGTAAACAAATTTTCCTAATCTTTCTGTTCAAGCGCCATCTAC” the figure was 0.877 RPM ratio (pull-down/input). For “GATGATTGTTCTCCCAGCTGATGAATTTCCGTTATCGAGTAAACAAATTTTCCTAATCTTTCTGTTCAAGCGCCATCTAC” the value was 0.615 RPM ratio (pull-down/input).

Consider “GATGATTGTTCTCCCAGCTGATGAATTCTTGACCTCGAGTAAACAAATTTTCCTAATCTTTCTGTTCAAGCGCCATCTAC”, for which the binding signal is 0.216 RPM ratio (pull-down/input). For “GATGATTGTTCTCCCAGCTGATGAATTATTCTGCTCGAGTAAACAAATTTTCCTAATCTTTCTGTTCAAGCGCCATCTAC” the value was 0.328 RPM ratio (pull-down/input); for “GATGATTGTTCTCCCAGCTGATGAATTAGACTTGTCGAGTAAACAAATTTTCCTAATCTTTCTGTTCAAGCGCCATCTAC”, 0.529 RPM ratio (pull-down/input); for “GATGATTGTTCTCCCAGCTGATGAATTCTGTATGTCGAGTAAACAAATTTTCCTAATCTTTCTGTTCAAGCGCCATCTAC”, 4.95 RPM ratio (pull-down/input). In the case of “GATGATTGTTCTCCCAGCTGATGAATTTTTTACGTCGAGTAAACAAATTTTCCTAATCTTTCTGTTCAAGCGCCATCTAC”, the binding signal is 0.246 RPM ratio (pull-down/input). “GATGATTGTTCTCCCAGCTGATGAATTCCGACTCTCGAGTAAACAAATTTTCCTAATCTTTCTGTTCAAGCGCCATCTAC”: the binding signal is 2.16 RPM ratio (pull-down/input).

“GATGATTGTTCTCCCAGCTGATGAATTCCGCCACTCGAGTAAACAAATTTTCCTAATCTTTCTGTTCAAGCGCCATCTAC”: the binding signal is 6.15 RPM ratio (pull-down/input).

Consider “GATGATTGTTCTCCCAGCTGATGAATTGTTCTTGTCGAGTAAACAAATTTTCCTAATCTTTCTGTTCAAGCGCCATCTAC”, for which the binding signal is 0.412 RPM ratio (pull-down/input). For “GATGATTGTTCTCCCAGCTGATGAATTGTGTTATTCGAGTAAACAAATTTTCCTAATCTTTCTGTTCAAGCGCCATCTAC” the value was 7.88 RPM ratio (pull-down/input); for “GATGATTGTTCTCCCAGCTGATGAATTCCCATGGTCGAGTAAACAAATTTTCCTAATCTTTCTGTTCAAGCGCCATCTAC”, 0.262 RPM ratio (pull-down/input). For “GATGATTGTTCTCCCAGCTGATGAATTTCATCTGTCGAGTAAACAAATTTTCCTAATCTTTCTGTTCAAGCGCCATCTAC” the value was 0.411 RPM ratio (pull-down/input). With “GATGATTGTTCTCCCAGCTGATGAATTTGCTTACTCGAGTAAACAAATTTTCCTAATCTTTCTGTTCAAGCGCCATCTAC” the figure was 6.78 RPM ratio (pull-down/input); with “GATGATTGTTCTCCCAGCTGATGAATTATTCCATTCGAGTAAACAAATTTTCCTAATCTTTCTGTTCAAGCGCCATCTAC”, 0.434 RPM ratio (pull-down/input).

As for “GATGATTGTTCTCCCAGCTGATGAATTTGGTGCATCGAGTAAACAAATTTTCCTAATCTTTCTGTTCAAGCGCCATCTAC”, the binding signal was 1.86 RPM ratio (pull-down/input). For “GATGATTGTTCTCCCAGCTGATGAATTTGTGCGTTCGAGTAAACAAATTTTCCTAATCTTTCTGTTCAAGCGCCATCTAC” the value was 3.7 RPM ratio (pull-down/input); for “GATGATTGTTCTCCCAGCTGATGAATTCCGGGTGTCGAGTAAACAAATTTTCCTAATCTTTCTGTTCAAGCGCCATCTAC”, 0.669 RPM ratio (pull-down/input); for “GATGATTGTTCTCCCAGCTGATGAATTAACTTAGTCGAGTAAACAAATTTTCCTAATCTTTCTGTTCAAGCGCCATCTAC”, 0.295 RPM ratio (pull-down/input). For “GATGATTGTTCTCCCAGCTGATGAATTCCGCGCATCGAGTAAACAAATTTTCCTAATCTTTCTGTTCAAGCGCCATCTAC” the value was 1.39 RPM ratio (pull-down/input); for “GATGATTGTTCTCCCAGCTGATGAATTGTGTATATCGAGTAAACAAATTTTCCTAATCTTTCTGTTCAAGCGCCATCTAC”, 6.5 RPM ratio (pull-down/input). For “GATGATTGTTCTCCCAGCTGATGAATTGGGCATCTCGAGTAAACAAATTTTCCTAATCTTTCTGTTCAAGCGCCATCTAC” the value was 6.41 RPM ratio (pull-down/input). As for “GATGATTGTTCTCCCAGCTGATGAATTTAGCCTCTCGAGTAAACAAATTTTCCTAATCTTTCTGTTCAAGCGCCATCTAC”, the binding signal is 5.79 RPM ratio (pull-down/input). For the sequence “GATGATTGTTCTCCCAGCTGATGAATTGCTACCGTCGAGTAAACAAATTTTCCTAATCTTTCTGTTCAAGCGCCATCTAC”, the binding signal was 0.615 RPM ratio (pull-down/input). With “GATGATTGTTCTCCCAGCTGATGAATTCTGGCCATCGAGTAAACAAATTTTCCTAATCTTTCTGTTCAAGCGCCATCTAC” the figure was 1.12 RPM ratio (pull-down/input).
